# Compounds with a hit are over-represented: about 13% of the library has one in this group of screens.
# HCMV inh: qHTS Assay for inhibitors of the human cytomegalovirus (HCMV); HFF cells, HCMV-luciferase reporter, 72 h; stronger effect = lower value; activity change, negative = inhibition, % at 57.5 µM; actives 4.5% (n = 410,000); AID 1259415, 2018; in the data active = activity change below about -60%; inconclusive = no clear call, values can overlap the other calls; inactive = above about -39%
#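 HFF cells seeded 16 h at 37C, treated with compounds, infected with luciferase-reporter HCMV at MOI 1 PFU/cell; luciferase read at 72 h post infection, normalized to buffer-only and Salinomycin controls.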
# Pf growth 48h: Primary qHTS for delayed death inhibitors of the malarial parasite plastid, 48 hour incubation | P. falciparum luciferase growth in erythrocytes, 48 h | AID 504832, 2011 | actives 5.9% (n = 310,000) | Potency, µM (titrated, usually from 28.7 µM), without a hit: at the top dose activity change, negative = inhibition, actives largely listed as inhibitors; also: potency is read from the fitted curve at half-maximal effect
#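 Cell-based growth assay: transgenic P. falciparum expressing firefly luciferase, cultured in red cells within RPMI 1640 containing 0.5% w/v Albumax, 24 mM bicarbonate and gentamycin. A drop in luciferase activity indicates inhibition.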
# HCV inh: qHTS Assay for Inhibitors of Hepatitis C Virus (HCV). Potency, µM (series often up to 41.8 µM), without a hit: at the top dose activity change, negative = inhibition, most hits filed as inhibitors. Huh7.5.1 HCVcc-Cre infection, luciferase reporter, 44 h. actives 3.4% (n = 340,000). AID 651820, 2012; also: potency is read from the fitted curve at half-maximal effect
#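 Cells (1,000/well) were plated 4 h before compound, then infected with HCVcc-Cre virus (~0.5 moi). After 44 h further culture, infection was read as luciferase luminescence following a 15 min substrate incubation at room temperature.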
# Pf growth 96h: Primary qHTS for delayed death inhibitors of the malarial parasite plastid, 96 hour incubation; P. falciparum luciferase reporter growth, 96 h; Potency, µM (doses to about 28.7 µM), inactives show at the top dose activity change, negative = inhibition, hits mostly inhibitors; actives 6.9% (n = 320,000); also: potency is read from the fitted curve at half-maximal effect
#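 Readout is luminescence from an integrated firefly luciferase in P. falciparum. Red cells, 2% hematocrit and 0.05% parasitemia final, were cultured with compound through two parasite generations (96 hours) at 37 C, 5% CO2.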
# * = called active by the depositor; i = inactive; ? = inconclusive; . = no result given; [ ] = dose if it differs, or a comment. Unless noted, calls follow the shape of the dose curve; as a rule, active = well fitted inhibition curve with a large enough effect; inconclusive = small, poorly fitted or top-dose-only effect, or another doubt; inactive = no such curve, though single readings can be large or run the other way. % is scaled to controls: 0 for no effect and ±100 for the full control effect.
SMILES,HCMV inh,Pf growth 48h,HCV inh,Pf growth 96h
N#Cc1ccc(C(=O)Nc2cccc(NC(=O)c3ccco3)c2)c(F)c1,-74*,?,?,0%
COC(=O)c1cc2c(s1)-c1cc(F)ccc1OC2,-66*,34%,13%,67%
O=P1(c2ccccc2)Nc2ccccc2N1c1ccccc1 (centres undefined),-64*,.,-2%,.
O=C(Nc1ccccc1)OC[C@@H]1CSCCS(=O)(=O)N1,-6,.,.,.
Cc1nc2ccccn2c1C(=O)N/N=C/c1ccc([N+](=O)[O-])cc1,.,12%,-7%,11%
CCOC(=O)c1c(NC(=O)C(C)Sc2cn(CCNC(=O)c3c(F)cccc3F)c3ccccc23)sc2c1CCC2 (centres undefined),-15,.,.,.
CCC(=O)Nc1ccc(NC(=S)Nc2ccccc2)cc1,?,26%,12%,12µM*
c1ccc(C2C3=C(Nc4ncnn42)c2ccccc2CCC3)cc1 (centres undefined),27,-7%,13%,5.2µM*
CC(C)CN1CN(Cc2ccco2)CNC1=S,-10,0%,12%,54%
O=C(NCc1ccc(Cl)cc1)C1CCN(S(=O)(=O)c2ccccc2)CC1,-6,9%,-14%,-8%
CCOC(=O)c1cc(CC)sc1NC(=O)c1ccc2c(c1)OCCO2,12,1%,?,.
O=C(COc1ccccc1)Nc1ccc2nc(SCCOc3ccccc3)sc2c1,-32,.,.,.
O=C(NCc1ccc(F)cc1)c1ccc2c(Cl)c3c(nc2c1)CCCC3,-73*,.,.,.
CNC(=O)C1CCN(Cc2cc3ccccc3n2Cc2cccc(C)c2)CC1,-10,.,.,.
COc1ccc(/C=C/C(=O)O)cc1S(=O)(=O)N1CCCC1,103,0%,-1%,5.9µM*
CCOC(=O)c1cc(-c2ccccc2)n(CCC(=O)NC(C)CC)c1C (centres undefined),-22,?,?,4.1µM*
CC(=O)Nc1c(I)c(C(=O)N[C@H]2[C@@H](O)[C@H](O)[C@H](CO)O[C@@H]2O)c(I)c(N(C)C(C)=O)c1I,.,-9%[12.8 µM],.,-26%[12.8 µM]
O=C(CCC1CCCC1)Nc1cc(C(F)(F)F)ccc1N1CCOCC1,-9,12µM*,2%,13µM*
Cc1ccc(CNC(=O)c2nc(-c3ccc(Cl)cc3)n3c2CCCCC3)cc1,-5,.,.,.
O=C(O)COCCN1CCN([C@@H](c2ccccc2)c2ccc(Cl)cc2)CC1,.,?,.,4.1µM*
CC(C)(C)OC(=O)NCCCCCNC(=O)c1[nH]cnc1C(=O)N[C@@H](Cc1ccccc1)C(=O)OCc1ccccc1,-1,8.3µM*,21%,12µM*
Cc1cccc(-c2cc3nc(C)cc(NCCCN(C)C)n3n2)c1,91,10µM*,2.5µM*,379%
CN(C)c1ccc(C(=O)N/N=C/C23CC[C@@H](O)CC2(O)CC[C@@H]2[C@@H]3CCC3(C)C(C4=CC(=O)OC4)CCC23O)cc1 (some centres undefined),-99*,?,-30%,?
COc1ccc(CCNC(=S)N2CCN(S(=O)(=O)c3ccc(C)cc3)CC2)cc1,-98*,2.9µM*,?,2.6µM*
c1cc(CNc2ccc3c(c2)OCO3)ccn1,31,?,12%,.
SMILES,HCMV inh,Pf growth 48h,HCV inh,Pf growth 96h
Cc1ccc(Cl)cc1N1CCN(C(=O)c2ccc3c(c2)CCN3S(=O)(=O)c2ccccc2)CC1,-4,.,.,.
Cc1ccc(Cl)cc1N1CCN(C(=O)c2ccc(CN3CCOCC3)cc2)CC1,6,?,25µM*,-20%
Cc1nnc2c(N3CCN(c4ccc(F)cc4)CC3)nc3ccc(C(=O)c4ccccc4)cc3n12,0,.,.,.
O=C(CN(CCCN1CCOCC1)C(=O)Cn1nnc(-c2ccc(F)cc2)n1)NC1CCCCC1,6,-13%,-10%,1%
O=[N+]([O-])c1ccc(-c2c(-c3ccccc3)ncc3cc(F)ccc23)cc1,-35,2.6µM*,?,5.2µM*
Cc1ccc(NC(=O)CSc2ccc(-c3cccs3)nn2)cc1Cl,6,.,.,.
NNC(=O)CNC(c1ccccc1)c1cc(Br)ccc1NC(=O)c1ccccc1Br (centres undefined),-33,8.3µM*,0%,78%
O=C(COc1ccc(Br)cc1)Nc1cccc2cccnc12,-1,.,.,.

# Source: PubChem BioAssay
